# The sample as a whole holds a higher share of the strongest signals than the screen did.
# B1: PX9961K-bvu-480-28-480 (Bacteroides vulgatus) (protein)
# chain: NKIPTTMAFRTVTDVDNAVNGLYDLMSGSGYYGAAMFAYGDMKGDDMQSSEESGVCNTCYMFNHRPNSLNAGSLWGRPFYILREAWNILNAIAEGKIESGDEKKLNALKGETMAVIALCQFDLTRCFGYPYTKDKGASLGAPLIDHLVGTYENPPRSTVAQAYDFIIETLEEAVTLMSEEKNNGRMNKYAARALLARIYLYHDDNRKAFDLADQLIKDADTSGSYALYPHEKYVAAWSVEAKFGSESFFEIANSVDDTPGRDSWGYLLNWYGYQKGFVTQKYAEQMLADPGDVRGHLLEENKYAGKTVWWLYKLRGTDLKTAPLECNNVVLRLSEVYLIAAEAGCKLGGDAAVQGLGYLNEIVKRGNPDNEVTMADYTLDRVLDERSKELVGEGHRFFDLLRNGKTIVRKGGYHLPSVDEEVDWDFYKCVLPIPEDQFIFSPEMEQNPGYPKN
# What was measured:
# Experiment in all cases: glycan array binding signal (z-score within array); higher = stronger binding
# Settings in all cases: glycan notation: IUPAC condensed, linker removed
# Fuc(a1-2)Gal = target: Fuc(a1-2)Gal
# Summary of the method: (§1)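 From the Consortium for Functional Glycomics database, 3228 arrays were curated, keeping only those whose protein sequence was available. Binding is given as a within-array Z-score averaged across arrays sharing a protein sequence and across linkers. Negative Z-scores can be read as non-binding.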
# [1] = target: Fuc(a1-2)Gal(b1-3)GalNAc(b1-4)[Neu5Ac(a2-3)]Gal(b1-4)Glc
# Summary of the method: as §1
# [2] = target: Fuc(a1-2)Gal(b1-3)GlcNAc(b1-3)[Neu5Ac(a2-6)Gal(b1-4)GlcNAc(b1-6)]Gal(b1-4)Glc
# Summary of the method: as §1
# [3] = target: Fuc(a1-2)[Gal(a1-3)]Gal(b1-3)GlcNAc
# Summary of the method: as §1
# [4] = target: Fuc(a1-2)[Gal(a1-3)]Gal(b1-4)[Fuc(a1-3)]Glc
# Summary of the method: as §1
# [5] = target: Fuc(a1-2)[Gal(a1-3)]Gal(b1-4)[Fuc(a1-3)]GlcNAc(b1-3)GalNAc
# Summary of the method: as §1
# [6] = target: Fuc(a1-3)[Gal(b1-4)]Glc6S
# Summary of the method: as §1
# [7] = target: Fuc(a1-3)[Gal3S(b1-4)]Glc
# Summary of the method: as §1
# [8] = target: Gal(a1-3)[Gal(a1-4)]Gal(b1-4)GlcNAc
# Summary of the method: as §1
# [9] = target: Gal(a1-4)Gal(b1-4)GlcNAc(b1-2)Man(a1-3)[Gal(a1-4)Gal(b1-4)GlcNAc(b1-2)Man(a1-6)]Man(b1-4)GlcNAc(b1-4)GlcNAc
# Summary of the method: as §1
# Gal(b1-2)Gal = target: Gal(b1-2)Gal
# Summary of the method: as §1
# [10] = target: Gal(b1-3)GlcNAc(b1-3)Gal(b1-4)GlcNAc(b1-2)Man(a1-3)[Gal(b1-3)GlcNAc(b1-3)Gal(b1-4)GlcNAc(b1-2)Man(a1-6)]Man(b1-4)GlcNAc(b1-4)GlcNAc
# Summary of the method: as §1
# Gal(b1-4)Glc = target: Gal(b1-4)Glc
# Summary of the method: as §1
# [11] = target: Gal(b1-4)GlcNAc(b1-2)[Gal(b1-4)GlcNAc(b1-4)]Man(a1-3)[GlcNAc(b1-4)][Gal(b1-4)GlcNAc(b1-2)[Gal(b1-4)GlcNAc(b1-6)]Man(a1-6)]Man(b1-4)GlcNAc(b1-4)GlcNAc
# Summary of the method: as §1
# [12] = target: Gal(b1-4)GlcNAc(b1-3)Gal(b1-4)GlcNAc(b1-3)Gal(b1-4)GlcNAc(b1-3)Gal(b1-4)GlcNAc(b1-3)Gal(b1-4)GlcNAc(b1-2)[Gal(b1-4)GlcNAc(b1-3)Gal(b1-4)GlcNAc(b1-3)Gal(b1-4)GlcNAc(b1-3)Gal(b1-4)GlcNAc(b1-3)Gal(b1-4)GlcNAc(b1-6)]Man(a1-6)[Gal(b1-4)GlcNAc(b1-3)Gal(b1-4)GlcNAc(b1-3)Gal(b1-4)GlcNAc(b1-3)Gal(b1-4)GlcNAc(b1-3)Gal(b1-4)GlcNAc(b1-2)Man(a1-3)]Man(b1-4)GlcNAc(b1-4)[Fuc(a1-6)]GlcNAc
# Summary of the method: as §1
# [13] = target: Gal(b1-4)GlcNAc(b1-3)Gal(b1-4)GlcNAc(b1-3)Gal(b1-4)GlcNAc(b1-3)Gal(b1-4)GlcNAc(b1-3)Gal(b1-4)GlcNAc(b1-3)Gal(b1-4)GlcNAc(b1-2)Man(a1-3)[Gal(b1-4)GlcNAc(b1-3)Gal(b1-4)GlcNAc(b1-3)Gal(b1-4)GlcNAc(b1-3)Gal(b1-4)GlcNAc(b1-3)Gal(b1-4)GlcNAc(b1-3)Gal(b1-4)GlcNAc(b1-2)Man(a1-6)]Man(b1-4)GlcNAc(b1-4)GlcNAc
# Summary of the method: as §1
# Gal3S(b1-4)Glc6S = target: Gal3S(b1-4)Glc6S
# Summary of the method: as §1
# Gal3S6S(b1-4)GlcNAc = target: Gal3S6S(b1-4)GlcNAc
# Summary of the method: as §1
# Gal3S6S(b1-4)GlcNAc6S = target: Gal3S6S(b1-4)GlcNAc6S
# Summary of the method: as §1
# [14] = target: GalNAc(a1-3)GalNAc(b1-3)Gal(a1-4)Gal(b1-4)Glc
# Summary of the method: as §1
# GalNAc(b1-3)GlcNAc = target: GalNAc(b1-3)GlcNAc
# Summary of the method: as §1
# GalNAc(b1-4)Gal(b1-4)Glc = target: GalNAc(b1-4)Gal(b1-4)Glc
# Summary of the method: as §1
# [15] = target: GalNAc(b1-4)GlcNAc(b1-3)GalNAc(b1-4)GlcNAc
# Summary of the method: as §1
# Glc(a1-6)Glc(a1-6)Glc = target: Glc(a1-6)Glc(a1-6)Glc
# Summary of the method: as §1
# GlcNAc(b1-3)Fuc = target: GlcNAc(b1-3)Fuc
# Summary of the method: as §1
# [16] = target: GlcNAc(b1-3)Gal(b1-4)GlcNAc(b1-3)Gal(b1-4)GlcNAc(b1-2)Man(a1-3)[GlcNAc(b1-3)Gal(b1-4)GlcNAc(b1-3)Gal(b1-4)GlcNAc(b1-2)Man(a1-6)]Man(b1-4)GlcNAc(b1-4)[Fuc(a1-6)]GlcNAc
# Summary of the method: as §1
# [17] = target: GlcNAc(b1-3)Gal(b1-4)GlcNAc(b1-3)Gal(b1-4)GlcNAc(b1-3)Gal(b1-4)GlcNAc(b1-3)Gal(b1-4)GlcNAc(b1-2)Man(a1-3)[GlcNAc(b1-3)Gal(b1-4)GlcNAc(b1-3)Gal(b1-4)GlcNAc(b1-3)Gal(b1-4)GlcNAc(b1-3)Gal(b1-4)GlcNAc(b1-2)Man(a1-6)]Man(b1-4)GlcNAc(b1-4)[Fuc(a1-6)]GlcNAc
# Summary of the method: as §1
# [18] = target: GlcNAc(b1-3)Gal(b1-4)GlcNAc(b1-6)[GlcNAc(b1-3)]Gal(b1-4)GlcNAc
# Summary of the method: as §1
# [19] = target: GlcNAc(b1-3)[GlcNAc(b1-6)]GalNAc
# Summary of the method: as §1
# [20] = target: GlcNAc(b1-4)[GlcNAc(b1-6)]GalNAc
# Summary of the method: as §1
# [21] = target: GlcNAc6S(b1-3)Gal(b1-4)GlcNAc
# Summary of the method: as §1
# [22] = target: Kdn(a2-3)Gal(b1-4)[Fuc(a1-3)]GlcNAc
# Summary of the method: as §1
# [23] = target: Man(a1-3)[Man(a1-6)]Man(a1-6)[Man(a1-3)]Man
# Summary of the method: as §1
# [24] = target: Neu5Ac(a2-3)Gal(b1-3)GlcNAc6S
# Summary of the method: as §1
# [25] = target: Neu5Ac(a2-3)Gal(b1-4)GlcNAc(b1-2)[Neu5Ac(a2-3)Gal(b1-4)GlcNAc(b1-6)]Man(a1-6)[Neu5Ac(a2-3)Gal(b1-4)GlcNAc(b1-2)Man(a1-3)][GlcNAc(b1-4)]Man(b1-4)GlcNAc(b1-4)GlcNAc
# Summary of the method: as §1
# [26] = target: Neu5Ac(a2-3)Gal(b1-4)GlcNAc(b1-3)Gal(b1-4)GlcNAc(b1-6)[Gal(b1-3)]GalNAc
# Summary of the method: as §1
# [27] = target: Neu5Ac(a2-3)Gal(b1-4)GlcNAc(b1-6)GalNAc
# Summary of the method: as §1
# [28] = target: Neu5Ac(a2-6)Gal(b1-4)GlcNAc(b1-3)Gal(b1-4)GlcNAc(b1-3)Gal(b1-4)GlcNAc(b1-2)Man(a1-3)[Neu5Ac(a2-6)Gal(b1-4)GlcNAc(b1-3)Gal(b1-4)GlcNAc(b1-3)Gal(b1-4)GlcNAc(b1-2)Man(a1-6)]GalNAc
# Summary of the method: as §1
# [29] = target: Neu5Ac(a2-6)Gal(b1-4)GlcNAc(b1-3)[Neu5Ac(a2-6)Gal(b1-4)GlcNAc(b1-6)]GalNAc
# Summary of the method: as §1
# [30] = target: Neu5Ac(a2-8)Neu5Ac(a2-3)[Gal(b1-3)GalNAc(b1-4)]Gal(b1-4)Glc
# Summary of the method: as §1
# [31] = target: Neu5Ac(a2-8)Neu5Gc(a2-3)Gal(b1-4)GlcNAc
# Summary of the method: as §1
binder,measurement,setting,value
B1,glycan array binding signal (z-score),Fuc(a1-2)Gal,-0.335
same,glycan array binding signal (z-score),[1],-0.817
same,glycan array binding signal (z-score),[2],-0.084
same,glycan array binding signal (z-score),[3],-0.605
same,glycan array binding signal (z-score),[4],0.151
same,glycan array binding signal (z-score),[5],-0.75
same,glycan array binding signal (z-score),[6],0.583
same,glycan array binding signal (z-score),[7],0.709
same,glycan array binding signal (z-score),[8],3.09
same,glycan array binding signal (z-score),[9],1.47
same,glycan array binding signal (z-score),Gal(b1-2)Gal,0.817
same,glycan array binding signal (z-score),[10],0.157
same,glycan array binding signal (z-score),Gal(b1-4)Glc,-0.177
same,glycan array binding signal (z-score),[11],0.328
same,glycan array binding signal (z-score),[12],1.61
same,glycan array binding signal (z-score),[13],1.2
same,glycan array binding signal (z-score),Gal3S(b1-4)Glc6S,0.273
same,glycan array binding signal (z-score),Gal3S6S(b1-4)GlcNAc,0.512
same,glycan array binding signal (z-score),Gal3S6S(b1-4)GlcNAc6S,1.05
same,glycan array binding signal (z-score),[14],-0.347
same,glycan array binding signal (z-score),GalNAc(b1-3)GlcNAc,0.085
same,glycan array binding signal (z-score),GalNAc(b1-4)Gal(b1-4)Glc,0.362
same,glycan array binding signal (z-score),[15],-0.336
same,glycan array binding signal (z-score),Glc(a1-6)Glc(a1-6)Glc,-0.638
same,glycan array binding signal (z-score),GlcNAc(b1-3)Fuc,1.16
same,glycan array binding signal (z-score),[16],1.89
same,glycan array binding signal (z-score),[17],0.909
same,glycan array binding signal (z-score),[18],1.77
same,glycan array binding signal (z-score),[19],-0.501
same,glycan array binding signal (z-score),[20],0.135
same,glycan array binding signal (z-score),[21],1.58
same,glycan array binding signal (z-score),[22],-0.426
same,glycan array binding signal (z-score),[23],2.06
same,glycan array binding signal (z-score),[24],0.976
same,glycan array binding signal (z-score),[25],1.59
same,glycan array binding signal (z-score),[26],-0.074
same,glycan array binding signal (z-score),[27],-0.742
same,glycan array binding signal (z-score),[28],1.68
same,glycan array binding signal (z-score),[29],-0.532
same,glycan array binding signal (z-score),[30],-0.283
same,glycan array binding signal (z-score),[31],19.1
